PubChem BioAssay AID1578 (Sanford-Burnham Center for Chemical Genomics, 2009)
The whole screen tested about 290,000 compounds, of which about 3,000 (1%) were called active. Rule as the data show it: active = inhibition mostly above about 36% (no sharp cut-off); inactive = mostly below about 34%. Only a selection was taken, and actives are over-represented in it overall.

assay: NOD1 signaling inhibitors, primary screen, cell-based, luminescence, uHTS (AID 1578); conditions: NOD1-driven NF-kB luciferase reporter cells, at 4 µM, stronger effect = higher value;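 also: HEK-293T reporter cells stimulated with the NOD1 agonist gamma-tri-DAP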

Structure (SMILES)	inhibition
CCN(CC)CC(=O)c1c[nH]c2ccc(C)cc12	-11.4% (inactive)
COc1ccccc1CN1CC(C(=O)NCCc2ccc(Cl)cc2)CC1=O (centres undefined)	-8.7% (inactive)
C=C(C)CN(CC)C(=O)CC1C(=O)NCCN1CC(C)(C)C (centres undefined)	-7.4% (inactive)
O=C(Nc1nc2ccccc2[nH]1)c1cc2ccccc2o1	73.5% (active)
Cc1cc(C(F)(F)F)c(C#N)c(SCC(=O)Nc2nc3ccccc3s2)n1	-5.2% (inactive)
CCc1ccc(NC(=O)CN2CCCN(S(=O)(=O)c3ccc(F)cc3)CC2)cc1	-21.6% (inactive)
C[C@@H]1C[C@@H]2OC(=O)[C@]3(C)[C@H]2[C@@H](OC3(C)O)[C@]2(C)C(=O)C=C[C@H]12 (some centres undefined)	-7.5% (inactive)
CCCS(=O)(=O)Nc1cc(C(F)(F)F)ccc1OCCOC	-0.9% (inactive)
COc1cc(NC(=O)/C=C/c2ccccc2[N+](=O)[O-])cc(OC)c1	-36.1% (inactive)
COc1cccc(OCc2cc(C(=O)N(C)C3CC(C)(C)NC(C)(C)C3)no2)c1	-22.6% (inactive)
COc1ccc(NC(=O)Cn2ncc(Cl)c(Cl)c2=O)cc1S(=O)(=O)N1CCOCC1	43.5% (inactive)
O=C(Cn1nnc(-c2ccc3c(c2)OCO3)n1)NCc1ccccc1	4.7% (inactive)
O=C1N(c2ccccc2)C[C@@H]2C[C@@H](c3cc4ccccc4o3)N3CCC[C@@]123	98% (active)
CCCCNC(=O)CCn1c(=O)c2ccccc2n(CC(=O)N2CC(C)CC(C)C2)c1=O (centres undefined)	21.3% (inactive)
Cc1cccc2nc(-c3ccccc3)nc(N3CCC(O)(c4ccc(Cl)cc4)CC3)c12	-4.5% (inactive)
CN(C)S(=O)(=O)c1ccc(Oc2ccccc2)cc1	-4.6% (inactive)
CCOC(=O)CN1C(=O)S/C(=C/c2ccc(O)c([N+](=O)[O-])c2)C1=O	-4.5% (inactive)
CCOc1cccc(N2C(=O)CC(NCc3ccc(S(N)(=O)=O)cc3)C2=O)c1 (centres undefined)	-9.2% (inactive)
COC(=O)c1ccc(CSc2cc(C)c3cc(C)cc(C)c3n2)o1	48.3% (active)
COCCn1c(C)cc(C2=NNC(=Nc3ccc(OC)cc3)SC2)c1C	-3.2% (inactive)

Structure (SMILES)	inhibition
Cc1cccc(N(Cc2ccccc2)C(=O)c2ccc(S(C)(=O)=O)cc2)c1	5.8% (inactive)
CCOC(=O)CSc1nnc(Cn2c(=O)sc3ccccc32)n1-c1ccccc1C	5.4% (inactive)
O=C1/C(=C/c2cccnc2)CCc2c1[nH]c1ccccc21	82% (active)
CCCSc1nc(SCC(=O)NCc2ccccc2)c2c3c(sc2n1)COC(C)(C)C3	-25.4% (inactive)
COc1ccc(S(=O)(=O)NC(N)=NCCc2ccc(OC)c(OC)c2)cc1C	-11.6% (inactive)
O=C(/C=C/Nc1ccc(Br)cc1F)c1ccccc1	27.6% (inactive)
Cc1nn(C(C)(C)C)c(OC(=O)c2ccc(Br)o2)c1Sc1ccccc1	19.3% (inactive)
O=C(Nc1nncs1)c1cccc(S(=O)(=O)N2CCc3ccccc32)c1	-12.7% (inactive)
Cc1cc(OCC(=O)NCCc2cccc(F)c2)c2c(C)cc(=O)oc2c1	21.7% (inactive)
Cc1ccc(C(=O)OC/C(O)=C(\C#N)c2nc3ccccc3[nH]2)cc1S(=O)(=O)N1CCOCC1	20.1% (inactive)
CCC(C)C(NC(=O)CCC(=O)OCC(=O)[C@@]1(O)CCC2[C@@H]3CCC4=CC(=O)C=C[C@]4(C)C3[C@@H](O)C[C@@]21C)C(=O)O (some centres undefined)	-4.9% (inactive)
CCn1c(SCC(=O)N2CCc3ccccc3C2)nc2sc(C)c(C)c2c1=O	20.4% (inactive)
O=C(CC1S/C(=N/N=C/c2cccnc2)NC1=O)Nc1ccccc1 (centres undefined)	-13.1% (inactive)
CCc1noc(C)c1C(=O)Nc1ccccc1C(C)(C)C	38.7% (inactive)
C[C@H]1CCC[C@]2(C)C[C@H]3OC(=O)C(CN4CCCCCC4)[C@H]3C=C12 (some centres undefined)	34% (active)
O=C(NCC1CCCO1)c1cc2ccccc2nc1Cl (centres undefined)	-20.2% (inactive)
COc1ccc(N2CCN(Cc3cc4c(cc3Br)OCCO4)CC2)cc1	-11.3% (inactive)
COc1cc2c3nnc(-c4ccc(F)cc4)c-3cn(Cc3ccc(C)cc3)c2cc1OC	-31.5% (inactive)
CCC(=O)c1c(OCc2ccccc2)ccc2c(C)cc(=O)oc12	3.9% (inactive)
O=C(O)CCn1[nH]c(=O)c2ccccc2c1=O	-7.7% (inactive)

Structure (SMILES)	inhibition
O=C1C=C(c2cccs2)C[C@H](c2ccccc2)[C@H]1n1nnc([N+](=O)[O-])n1	42.1% (inactive)
Nc1cc(-c2cccc(Br)c2)nn1Cc1ccccc1	-9.7% (inactive)
COc1cccc(C=Nc2cccnc2)c1O	-7.3% (inactive)
CCCNC(=O)c1ccc(N2CCC3(CC2)CC(c2ccccc2)=NO3)c(NC(=O)c2ccccc2)c1	21.3% (inactive)
COc1cc(-c2nnc(SCC(=O)N(Cc3ccccc3)C(C)(C)C)o2)cc(OC)c1OC	10.5% (inactive)
CCOc1ccccc1NC(=O)c1cc(C(=O)c2cc(Br)ccc2O)coc1=N	56.4% (active)
COc1ccc(S(=O)(=O)N2Cc3ccccc3CC2C(=O)N2CCOCC2)cc1 (centres undefined)	3.2% (inactive)
O=C(O)c1cccc(Oc2ccc([N+](=O)[O-])cc2)c1	-8.3% (inactive)
CCc1nc(NCc2ccc3c(c2)OCO3)c2oc3ccccc3c2n1	23.2% (inactive)
C=CCNC(=O)/C(C#N)=C/c1ccc2c(c1)OCCO2	-33.6% (inactive)
C/C(COc1ccccc1)=N\NC(=O)c1nnn(-c2nonc2N)c1CSc1ccccc1	-2.2% (inactive)
O=C(Nc1ccc(Br)c(C(F)(F)F)c1)c1ccc(C(F)(F)F)cc1	41.9% (active)
CN(C)S(=O)(=O)c1cccc(NC(=O)c2cc3ccccc3o2)c1	-40.6% (inactive)
CCCC[C@@H]1CNC(=S)N1CCc1cccc(F)c1	-29.2% (inactive)
COc1ccc(S(=O)(=O)N(C)C)cc1NC(=O)COC(=O)CC1CCCC1	41.4% (active)
COc1ccc(C(=O)NCCNc2ccccc2[N+](=O)[O-])cc1	-34% (inactive)
C=CCNC(=O)C1CCN(c2c([N+](=O)[O-])cc(C(F)(F)F)cc2[N+](=O)[O-])CC1	2.2% (inactive)
CCN(C(=O)CSc1nncs1)c1c(N)n(Cc2ccccc2)c(=O)[nH]c1=O	4.6% (inactive)
COc1ccc2c(C)nc(Nc3nc(C)c(C)c(=O)[nH]3)nc2c1	80.7% (active)
